Source: PubChem (National Center for Advancing Translational Sciences (NCATS))
In the library only some 21% were active in any assay of this set; here they are far more common.
DT40 TDP1 no CPT – qHTS for Inhibitors of human tyrosyl-DNA phosphodiesterase 1 (TDP1): qHTS in cells in absence of CPT | DT40 Tdp1-/- hTDP1 cells, no CPT, ATP luminescence, 48 h | Potency, µM (series often up to 46.2 µM), for the others: at the top dose activity change, negative = growth inhibition, hits mostly inhibitors | 420,000 tested, 15% active; further: potency means the concentration at half of the fitted maximal effect; on the % scale 0 is the no-effect control and ±100 the full control effect; nearly all actives have a fitted effect of over 55% in size
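No-CPT arm: Tdp1-/-;hTDP1 DT40 cells (400/well) plus compounds, incubated ≥48 hr at 37 °C. Readout CellTiter-Glo luminescence.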
IL-1B inflam inh – qHTS for Inhibitors of Inflammasome Signaling: IL-1-beta AlphaLISA Primary Screen | 360,000 tested, 4.7% active | activity change, % at 57.5 µM | THP-1 LPS/ATP IL-1B secretion, AlphaLISA, 16 h; stronger effect = lower value; in the data active means activity change below about -50%; inconclusive means mostly about -30% to -49%; further: on the % scale 0 is the no-effect control and ±100 the full control effect
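THP-1 cells pretreated 1 hr with compounds (up to 57.5 uM final), then stimulated with LPS (250 ng/mL final) plus ATP (1.25 mM final); secreted IL-1B measured by AlphaLISA after 16 hr, decreased signal indicating inhibition.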
ClpP mod – qHTS Assay for Activators of ClpP; 340,000 tested, 1.9% active; ATP-dependent Clp protease proteolytic subunit (Bacillus subtilis (strain 168)), P80244; Potency, µM (highest dose often 57.5 µM), without a hit: at the highest dose activity change, negative = active; purified B. subtilis ClpP, FRET peptide cleavage, 20 min; active means well fitted falling curve with a large enough effect; inconclusive means small, poorly fitted or top-dose-only effect; inactive means no such curve, though single readings can be large or run the other way; further: potency means the concentration at half of the fitted maximal effect; the source files actives as falling curves though it sought activators and does not explain the sign; nearly all actives have a fitted effect of over 65% in size
Target sequence (P80244 whole entry, looked up): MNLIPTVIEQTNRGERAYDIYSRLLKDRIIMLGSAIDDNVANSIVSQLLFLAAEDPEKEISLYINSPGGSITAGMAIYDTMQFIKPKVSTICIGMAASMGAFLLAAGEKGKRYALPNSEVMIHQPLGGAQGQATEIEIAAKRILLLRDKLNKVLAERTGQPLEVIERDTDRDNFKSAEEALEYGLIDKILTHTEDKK
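Purified B. subtilis ClpP, 10 microg/mL final in Tris/HCl pH8 with KCl, BSA, glycerol and Tween-20, cleaved an Abz/nitrotyrosine-quenched decapeptide. Fluorescence (ex 320, em 430) was read at 0 and 20 min at room temperature. Delta was normalized to 5.8 microM ADEP and DMSO/no-enzyme controls.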
D3 ag – qHTS of D3 Dopamine Receptor Agonist: qHTS | D(3) dopamine receptor (Homo sapiens), P35462 | D3R DiscoveRx beta-arrestin cells, luminescence, 90 min | max activation, % | 410,000 tested, 0.58% active | AID 652048, 2013; in the data active means max activation above about 30%; further: 0% is about no effect
Target sequence (P35462 whole entry, looked up): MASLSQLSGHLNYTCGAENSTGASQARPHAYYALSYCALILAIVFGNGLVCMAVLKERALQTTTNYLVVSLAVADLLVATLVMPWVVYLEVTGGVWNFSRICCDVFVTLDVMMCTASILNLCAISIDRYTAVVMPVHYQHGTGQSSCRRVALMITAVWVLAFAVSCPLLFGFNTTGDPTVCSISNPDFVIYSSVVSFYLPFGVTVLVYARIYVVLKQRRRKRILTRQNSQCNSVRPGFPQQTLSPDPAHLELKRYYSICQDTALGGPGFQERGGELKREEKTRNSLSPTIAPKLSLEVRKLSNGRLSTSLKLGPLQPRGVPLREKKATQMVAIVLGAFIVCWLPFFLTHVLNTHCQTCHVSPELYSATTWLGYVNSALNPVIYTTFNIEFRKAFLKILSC
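Agonist mode: compounds and dopamine controls were applied to plated cells for 90 min at 37 degrees C after an overnight attachment at 1500 cells/well. Luminescent read-out followed 30 - 60 minutes at room temperature with DiscoveRx detection reagent.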
TDP1 cell CPT – qHTS for Inhibitors of human tyrosyl-DNA phosphodiesterase 1 (TDP1): qHTS in cells in presence of CPT. chicken DT40 Tdp1-/-;hTDP1 cells + 20 nM CPT, ATP luminescence, 48 h. Potency, µM (highest dose often 46.2 µM), for the others: top-dose activity change, negative = growth inhibition, usual class: inhibitors. 420,000 tested, 12% active; further: potency means the concentration at half of the fitted maximal effect; on the % scale 0 is the no-effect control and ±100 the full control effect; nearly all actives have a fitted effect of over 55% in size
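Cell growth measured by CellTiter-Glo luminescence after a minimum 48 h, 37 C compound exposure with 20 nM CPT in Tdp1-knockout DT40 cells stably expressing hTDP1, seeded 400/well; qHTS titration format.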
DRD3 antagonist – qHTS of D3 Dopamine Receptor Antagonist: qHTS | D(3) dopamine receptor (Homo sapiens), P35462 | D3R cells, DiscoveRx beta-arrestin luminescence, antagonist mode; stronger effect = lower value | max response, negative = inhibition, % | 360,000 tested, 2.5% active; in the data active means max response below about -50%; inconclusive means no clear call, values can overlap the other calls; further: on the % scale 0 is the no-effect control and ±100 the full control effect
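Cells plated overnight at 1500 cells/well, then exposed to library compounds with dopamine controls for 90 minutes at 37 degrees C. DiscoveRx reagent added for 30–60 minutes at room temperature; luminescence read, quantitative HTS format.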
The depositor's hits bear a star; ? = inconclusive; · = no result given; [ ] = dose if it differs, or a comment. Unless noted, the call rests on the fitted dose curve; in most records, active means well fitted inhibition curve with a large enough effect; inconclusive means small, poorly fitted or top-dose-only effect; inactive means flat fitted curve, though single readings scatter.

SMILES	DT40 TDP1 no CPT	IL-1B inflam inh	ClpP mod	D3 ag	TDP1 cell CPT	DRD3 antagonist
Cc1ccc(CCN=c2c([N+](=O)[O-])nn(-c3ccccc3)n2O)cc1	?	?	·	7.1	?	6.3
CCN1CCN(S(=O)(=O)c2ccc(Cl)c(C(=O)N(C)Cc3ccc(F)cc3)c2)CC1	?	-5.3	-7.2%	-0.7	-29.9%	0.1
COC(=O)c1c(NC(=O)CC2Nc3cc(C)c(C)cc3NC2=O)sc(C)c1C (configuration not stated)	?	7.2	0.9%	-14.5	20.6µM*	34.3
CC(C)n1nc(C(=O)Nc2ccc3c(c2)OCO3)c2ccccc2c1=O	3.6%	0.0	1.5%	2.7	3.1%	7.2
COc1cc(NC(=O)C2CCN(c3cnccn3)CC2)cc(OC)c1OC	3.4%	-13.7	-6.3%	-1.1	-16.5%	-2.8
COc1ccc(C(=O)Nc2oc(-c3ccccc3)c(-c3ccccc3)c2C#N)cc1	?	?	?	-17.3	?	-63.8*
NCCCNc1ccc(Br)cn1	?	·	-4.4%	·	1.8%	·
COc1ccccc1N1CCN(c2cc(=O)n(-c3ccccc3Cl)c(=O)[nH]2)CC1	-15.8%	28.0	0.0%	12.4	-21.4%	-3.7
CCc1ccccc1NC(=O)Nc1ccc2c(c1)N(CC)C(=O)c1ccccc1S2	14.6µM*	·	-1.5%	1.9	8.2µM*	·
O=C(Nc1ccc(Br)c2ccccc12)c1ccc2ccccc2c1O	8.2µM*	-50.8*	?	3.0	8.2µM*	-2.5
CC(C)(C)c1ccc(C(=O)NCC(c2cccs2)S(=O)(=O)c2ccc(F)cc2)cc1 (configuration not stated)	20.6µM*	·	-2.5%	1.4	18.4µM*	·
C#CCNC(=O)C1=C[C@H](C(C)(C)C)C[C@H](OCc2ccc(CO)cc2)O1	?	-19.3	-1.9%	2.6	?	1.5
COc1ccc(N2CCN(C(=O)c3cccc(-n4c(C)nc5cccnc54)c3)CC2)cc1	23.1µM*	·	0.4%	7.7	16.4µM*	·
CC(C)c1ccc2oc(-c3ccc(Cl)c(NC(=O)c4cccs4)c3)nc2c1	·	·	4.0%	7.2	·	·
CCCc1cc2c(=O)c(-c3ccc4c(c3)OCCO4)c(C)oc2cc1OS(C)(=O)=O	23.1µM*	-10.9	-4.3%	7.9	18.4µM*	-8.4
CC(C)N(C(=O)[C@H]1CC(CC(=O)NCCN2CCOCC2)C(=O)N2CCc3c([nH]c4ccccc34)[C@]12C)C(C)C (some centres not stated)	-25.7%	-19.9	-1.6%	-5.3	0.7%	-8.3
CC1CCCN(CC(O)COc2ccc(Cl)cc2)C1 (configuration not stated)	-11.7%	-0.5	-0.1%	-33.9	-10.7%	-58.4*
CON(C)C(=O)C[C@@H]1C[C@H](OC(=O)c2ccc([N+](=O)[O-])cc2)CN1C(=O)OC(C)(C)C	?	-1.0	0.2%	1.5	-21.1%	-22.0
CCc1ncn(CCc2ccccc2OC)c1C(C)C	4.61µM*	39.6	-3.7%	-16.5	3.66µM*	-23.8
Cc1nc(-c2ccccc2)sc1C(=O)NN	-22.5%	3.7	0.9%	-5.1	-4.0%	-0.3
O=S(=O)(Nc1cc(Sc2cccc3cccnc23)c(O)c2ccccc12)c1ccc(F)cc1	0.92µM*	-98.3*	9.1%	-7.9	0.581µM*	-23.0
CCCCOC(=O)c1ccc(NC(=S)NC(=O)c2c(Cl)cnn2C)cc1	16.4µM*	1.5	-0.1%	-2.7	23.1µM*	-85.0*
COc1ccc(CCNC(=O)CSc2nc3ncccc3[nH]2)c(OC)c1	-2.5%	-3.2	-0.7%	-1.8	-11.8%	6.3
Cc1ccc(C)c(N2C(=O)N(Cc3cccc(C(F)(F)F)c3)c3ccccc3S2(=O)=O)c1	?	·	1.4%	1.3	?	·
COc1ccc(C(=O)Nc2ccccc2C(=O)Nc2ccccc2C(=O)O)cc1	23.1µM*	30.8	·	-10.2	18.4µM*	-14.6
SMILES	DT40 TDP1 no CPT	IL-1B inflam inh	ClpP mod	D3 ag	TDP1 cell CPT	DRD3 antagonist
CCOC(=O)c1c(C)[nH]c(N=Nc2cccc(OC)c2)c1C	?	-67.1*	·	3.1	-5.0%	11.9
Cc1ccc(Nc2c(-c3ccccc3O)nc3ccc(Br)cn23)cc1	-1.5%	·	2.0%	-4.9	-16.0%	·
N#Cc1c(Nc2cccc(F)c2)sc(C(=O)c2ccc(Cl)cc2)c1N	·	·	0.4%	-6.1	·	·
CC[C@]12c3[nH]c4ccc(OC)cc4c3CCN1C(=O)C(CC(=O)NCC13CC4CC(CC(C4)C1)C3)C[C@@H]2C(=O)N1CCN(C(=O)C2CC2)CC1 (some centres not stated)	?	-25.6	1.9%	-20.3	?	-12.6
COc1ccc(C2c3cc4c(cc3OC(NNC(N)=O)C2C)OCO4)cc1 (configuration not stated)	?	16.0	-3.1%	-3.8	?	-0.2
CCN(C(=O)CSc1nnc(-c2c[nH]c3ccccc23)o1)C1CCS(=O)(=O)C1 (configuration not stated)	-28.3%	-3.5	0.3%	-3.4	-17.9%	-6.2
COc1cc(OC)c(N(C)S(=O)(=O)c2cccc(C(=O)NC3=NCCS3)c2)cc1Cl	?	-16.8	·	3.0	23.1µM*	9.3
Cc1nn(-c2ccc(N3CCCCC3)nn2)c(C)c1CCC(=O)NCc1ccc(Cl)cc1	25.9µM*	·	-0.8%	-11.9	?	·
CCOC(=O)N1CCC(N(C(=O)Nc2ccc(CC)cc2)C(C)CC)CC1 (configuration not stated)	23.1µM*	-8.0	-0.9%	-6.0	?	6.3
CCNc1nc(NCC)n2c(SC(C(=O)Nc3cc(C)ccc3OC)c3ccccc3)nnc2n1 (configuration not stated)	?	-103.5*	-2.4%	-2.8	?	16.2
COc1ccc(/C=C/C2=CC(C)(C)NC(=S)N2)cc1	?	-10.3	-0.1%	-19.1	0.7%	-27.6
CCCNC(=O)c1cc(S(=O)(=O)N2CCc3ccccc32)ccc1F	14.6µM*	-7.6	-4.0%	1.5	5.17µM*	-16.0
COc1ccc(NC(=O)C2CCCN(c3cc(C)nc4ncnn34)C2)cc1 (configuration not stated)	-23.7%	-13.2	·	-0.7	-0.2%	-5.3
CCN(CC(=O)Nc1ccc(OC)cc1)C(=O)c1ccc2c(c1)NC(=O)C(C)S2 (configuration not stated)	-17.9%	23.5	0.4%	0.9	0.3%	4.8
CC(C)OCCCNC(=O)c1ccc2c(c1)N(Cc1c(F)cccc1Cl)C(=O)c1ccccc1S2	25.9µM*	·	-0.5%	-4.6	23.1µM*	·
CCn1c(-c2cccc(OC)c2)nc2cc(NC(C)=O)cc(C(=O)N3CCCC(C(C)=O)C3)c21 (configuration not stated)	-7.4%	·	·	·	16.0%	·
